Where “and” joins values, the source holds several entries; their conditions need not be identical. Equal values may be shown once. Compounds without any hit were thinned out: in the full panel of roughly 79,000, 15% have a hit. Calls of active or inactive are those of the source. No stated cut-off is given here; in the data, active means growth inhibition above about 70%; inactive means the rest.
Legend:
[1] = NCI Yeast Anticancer Drug Screen. Data for the mec2-1 strain (AID 157); conditions: S. cerevisiae mec2-1 strain, at 50.0 µM, hits give high values
In short: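 Vehicle-treated cultures served as reference for growth inhibition of compound-exposed mec2-1 yeast.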

[2] = NCI Yeast Anticancer Drug Screen. Data for the sgs1 mgt1 strain (AID 161);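 further: 0% = growth of cultures given vehicle only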; conditions: S. cerevisiae sgs1 mgt1 strain, at 50.0 µM, hits give high values
In short: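 Mutant yeast exposed to compound; growth scored against vehicle-only wells.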

[3] = NCI Yeast Anticancer Drug Screen. Data for the cln2 rad14 strain (AID 165);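 further: 0% = growth equal to vehicle treated cultures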; conditions: S. cerevisiae cln2 rad14 strain, at 50.0 µM, hits give high values
In short: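 Each compound was tested on cln2 rad14 yeast. Inhibition of growth was calculated against vehicle-exposed controls.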

[4] = NCI Yeast Anticancer Drug Screen. Data for the bub3 strain (AID 167); conditions: S. cerevisiae bub3 mutant strain, at 50.0 µM, hits give high values
In short: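 Compounds were applied to a genetically altered yeast strain carrying a cell-cycle control defect. Growth inhibition was scored against vehicle-treated controls.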

[5] = NCI Yeast Anticancer Drug Screen. Data for the mlh1 rad18 strain (AID 175); conditions: S. cerevisiae mlh1 rad18 strain growth inhibition; at 50.0 µM; hits give high values
In short: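 Vehicle-treated cultures served as the reference for growth inhibition in a yeast strain carrying DNA damage repair alterations exposed to each compound.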

[6] = NCI Yeast Anticancer Drug Screen. Data for the rad50 strain (AID 155);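 further: 0% = growth of vehicle-only cultures of the same strain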; conditions: S. cerevisiae rad50 strain growth inhibition; at 50.0 µM; hits give high values
In short: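 Yeast carrying a defined DNA repair defect were exposed to test compounds, and growth was compared with vehicle-treated controls to give percent inhibition.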

COC(=O)C1CCC(=O)N1CN(C(C)=O)c1cccc(O)c1 (centres undefined)
growth inhibition [1]: 3.3% (inactive)
growth inhibition [2]: 0.2% (inactive)
growth inhibition [3]: 9.75% (inactive)
growth inhibition [4]: -15.7% (inactive)
growth inhibition [5]: -52.3% (inactive)

Cc1nc(-[n+]2nc(-c3ccccc3)nn2-c2ccccc2)sc1C
growth inhibition [1]: -15.2% (inactive)
growth inhibition [2]: -18.9% (inactive)
growth inhibition [4]: -26.8% (inactive)
growth inhibition [5]: 7.4% (inactive)

O=[N+]([O-])c1ccc2nc3c4ccccc4c4ccccc4c3nc2c1
growth inhibition [6]: 53.1% (inactive)
growth inhibition [5]: 3.65% (inactive)

CCCCCCCCCOCC(O)COc1ccccc1[N+](=O)[O-] (centres undefined)
growth inhibition [6]: -9.2% (inactive)
growth inhibition [5]: -5.5% (inactive)

CCCN1CCc2cc(OC)c(OC)cc2C1Cc1ccc(OC)c(OC)c1 (centres undefined)
growth inhibition [6]: -13.8% (inactive)
growth inhibition [5]: -5.7% (inactive)

CC(C)(C)c1cc(C2COC(=O)COCCOCC(=O)OCCOCCO2)cc(C(C)(C)C)c1O (centres undefined)
growth inhibition [1]: -13.8% (inactive)
growth inhibition [2]: -10.4% (inactive)
growth inhibition [3]: 4.4% (inactive)
growth inhibition [4]: -23.3% (inactive)
growth inhibition [5]: -60.5% (inactive)

COc1cc(N(CCC#N)CCC#N)ccc1/C(N=Nc1ccc(Cl)cc1)=N/NC(=O)c1cc(Br)ccc1O
growth inhibition [1]: -7.45% (inactive)
growth inhibition [2]: -6.45% (inactive)
growth inhibition [3]: 7.2% (inactive)
growth inhibition [4]: 17.8% (inactive)

O=c1c(=O)n(CCO)n(CCO)c(=O)n1CCO
growth inhibition [6]: -29.7% (inactive)
growth inhibition [5]: -18.1% (inactive)

Clc1nc(Oc2ccccc2)nc(-c2cn(-c3ccccc3)c3ccccc23)n1
growth inhibition [1]: -12.6% (inactive)
growth inhibition [5]: -6.35% (inactive)

N=C(N)c1ccc(N=Nc2c(O)ccc3cc(O)ccc23)cc1
growth inhibition [5]: -27.5% (inactive)

O=C1CCCCCC2=NC12 (centres undefined)
growth inhibition [5]: -25.6% (inactive)

Cc1ccc(NC(=S)N(C)C)cc1C
growth inhibition [1]: -26.3% (inactive)
growth inhibition [5]: 1.1% (inactive)

N#CCC(=O)OCCCCOC(=O)CC#N
growth inhibition [1]: -22.3% (inactive)
growth inhibition [5]: 15.4% (inactive)

CCCCCCCCCCCCOc1ccc(C)cc1
growth inhibition [5]: 5.3% (inactive)

N#CC1(c2ccc(Cl)cc2)CCCC1
growth inhibition [1]: -44% (inactive)
growth inhibition [5]: -14.8% (inactive)

O=Cc1ccc2c(c1Cl)C(=O)c1ccccc1C2=O
growth inhibition [1]: 43.2% (inactive)
growth inhibition [5]: 68.3% (inactive)

N=C(N)c1ccc(N=NNc2ccc(C(=N)N)cc2)cc1
growth inhibition [5]: 84% (active)

N#CCS(=O)(=O)c1cccc[n+]1[O-]
growth inhibition [5]: -37.5% (inactive)

CN(C)c1ccc2c(Nc3ccc(NS(C)(=O)=O)cc3)c3ccc(N(C)C)cc3nc2c1
growth inhibition [5]: 65.6% (inactive)

CC(=O)NC(C(=O)O)C(C)C.CC(=O)NC(C(=O)O)C(C)C.[NH-]C1CCCCC1[NH-].[Pt+2] (centres undefined)
growth inhibition [5]: 7.05% (inactive) and 50% (inactive)

Clc1ccc(C=NCCN=Cc2ccc(Cl)c(Cl)c2)cc1Cl
growth inhibition [5]: -9.3% (inactive)

Nc1nc([Se]c2nc(N)nc3c2ncn3C2OC(CO)C(O)C2O)c2ncn(C3OC(CO)C(O)C3O)c2n1 (centres undefined)
growth inhibition [5]: -32.2% (inactive)

Cc1c(CNc2ccc(C(=O)NC(CC(=O)O)C(=O)O)cc2)ccc2nc(N)nc(N)c12 (centres undefined)
growth inhibition [2]: 47.8% (inactive)
growth inhibition [3]: 9.35% (inactive)
growth inhibition [4]: 16.4% (inactive)

O=C(Cc1nc2ccc(C(=O)c3ccccc3)cc2[nH]c1=O)C(=O)Nc1ccccc1[N+](=O)[O-]
growth inhibition [2]: 7.75% (inactive)
growth inhibition [3]: 9.35% (inactive)
growth inhibition [4]: 6.15% (inactive)
growth inhibition [5]: 12.3% (inactive)

CC[n+]1c(C)n(Cc2ccc(C(=O)O)cc2)c2cc(F)ccc21
growth inhibition [1]: -14.7% (inactive)
growth inhibition [5]: 27.9% (inactive)

CCCCCCSC[C@H](OC(C)=O)[C@@H](OC(C)=O)[C@@H](OC(C)=O)[C@@H](COC(C)=O)OC(C)=O
growth inhibition [2]: 2.65% (inactive)
growth inhibition [3]: -2.95% (inactive)
growth inhibition [4]: 9% (inactive)
growth inhibition [5]: -5.35% (inactive)

NCCSC(C[N+](=O)[O-])c1ccccc1Cl (centres undefined)
growth inhibition [5]: 87.4% (active)

Cc1ccc(-c2noc(CC(=O)c3ccc([N+](=O)[O-])cc3)n2)cc1
growth inhibition [1]: 5.85% (inactive)
growth inhibition [5]: 38.8% (inactive)

Cc1nc2c(Cl)c(Cl)ccc2s1
growth inhibition [1]: -20.9% (inactive)
growth inhibition [5]: 24.2% (inactive)

C=CCNC(=O)C(O)C(O)C(=O)NCC=C (centres undefined)
growth inhibition [1]: -32.5% (inactive)
growth inhibition [5]: -21.2% (inactive)

[Br][Sn]([CH2][Sn]([Br])([c]1ccccc1)[c]1ccccc1)([c]1ccccc1)[c]1ccccc1
growth inhibition [5]: 81.8% (active)

O=C(O)CSCc1nc2ccccc2[nH]1
growth inhibition [1]: -15.7% (inactive)
growth inhibition [5]: 41.8% (inactive)

COC(=O)C/C(=C/C=C1/C(=O)ON=C1C)c1c(C)[nH]oc1=O
growth inhibition [1]: -29.9% (inactive)
growth inhibition [5]: -16.9% (inactive)

CC(C)c1cc(C(=O)O)c(O)c(C(C)C)c1.CC(C)c1cc(C(=O)O)c(O)c(C(C)C)c1.[Cu]
growth inhibition [5]: 54.6% (inactive)

N#C/C=C1\C=CC(O)C(O)C1OC1OC(CO)C(O)C(O)C1O (centres undefined)
growth inhibition [2]: 37.9% (inactive)
growth inhibition [3]: 27.6% (inactive)
growth inhibition [4]: 12.9% (inactive)
growth inhibition [5]: -62.7% (inactive)

C(=NCC1CCC(CN=Cc2ccco2)CC1)c1ccco1 (centres undefined)
growth inhibition [1]: -24.8% (inactive)
growth inhibition [5]: -12.5% (inactive)

COc1ccccc1N1C(=O)CC(Sc2ccccc2N)C1=O (centres undefined)
growth inhibition [1]: -19.4% (inactive)
growth inhibition [5]: 13.1% (inactive)

CCOC(=O)CC(=O)c1ccccc1
growth inhibition [2]: 8.9% (inactive) and -0.85% (inactive)
growth inhibition [3]: 10.8% (inactive) and 11.1% (inactive)
growth inhibition [4]: 13.8% (inactive) and -12.7% (inactive)

O=C(O)COC1CC(=O)N2c3ccccc3C34CCN5C(=O)C(=O)C(CC53)C1C24 (centres undefined)
growth inhibition [1]: -24.9% (inactive)
growth inhibition [5]: -9.5% (inactive)

[Cl][Sn]([CH2][Sn]([Cl])([c]1ccccc1)[c]1ccccc1)([c]1ccccc1)[c]1ccccc1
growth inhibition [5]: 82.2% (active)

OCCOCCOCCOCCO
growth inhibition [3]: -48.1% (inactive)

COC(CN(C)CC(OC)OC)OC
growth inhibition [1]: -20.9% (inactive)
growth inhibition [5]: -11.8% (inactive)

O=C(O)C(O)C(O)C(OC1OC(CO)C(O)C(O)C1O)C(O)CO.O=C(O)C(O)C(O)C(OC1OC(CO)C(O)C(O)C1O)C(O)CO.[NH-]C1CCCCC1[NH-].[Pt+2] (centres undefined)
growth inhibition [5]: -63.5% (inactive)

O=C(O)C(=O)C(O)C(O)C(O)CO.O=C(O)C(=O)C(O)C(O)C(O)CO.[NH-]C1CCCCC1[NH-].[Pt+2] (centres undefined)
growth inhibition [5]: -53.1% (inactive)

CC(C)n1c2c([n+](C)c1/C=C/c1ccccc1)C(=O)c1ccccc1C2=O
growth inhibition [2]: 89.9% (active)
growth inhibition [3]: 88.9% (active)
growth inhibition [4]: 50.4% (inactive)

Nc1ccc2ccc(N)cc2c1
growth inhibition [5]: -33.1% (inactive)

— PubChem BioAssay (NCI)
